# Bioassay records as filed in PubChem.
# DT40 TDP1 CPT – DT40-hTDP1 cell growth loss with CPT. chicken DT40 Tdp1-/-;hTDP1 cells + 20 nM CPT, ATP luminescence, 48 h. Potency, µM (doses to about 46.2 µM), inactives show at the highest dose activity change, negative = growth inhibition, actives largely listed as inhibitors. hit rate 12% among 420,000; note: potency is the fitted concentration of half-maximal effect; nearly all actives have a fitted effect of over 55% in size
#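 Chicken DT40 Tdp1-/- cells stably complemented with human TDP1 were seeded at 400 cells/well in medium containing 20 nM camptothecin, exposed to pin-transferred compounds, and grown at 37 °C for at least 48 hr. Viability was read as ATP luminescence.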
# CtBP-E1A blk – CtBP/E1A binding inhibition | AlphaScreen GST-E1A/His-CtBP binding, 1536-well; active compounds read low | activity change, % (no concentration beside the values) | hit rate 0.49% among 340,000; in the data active = activity change below about -65%; inconclusive = mostly about -30% to -63%
#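 AlphaScreen with 125 nM GST-E1A and 125 nM His-CtBP (5X stocks) in Tris pH 8.0, 300 mM NaCl, BSA, Tween 20, TCEP. Compounds preincubated 2 h at 37 deg C, then glutathione donor/nickel acceptor beads added for 1 h at 37 deg C in dark.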
# Six1-Eya2 inh – blocks human Six1 binding to Eya2 | hit rate 0.56% among 360,000 | activity change, % (concentration not given with the values) | AID 651725 | AlphaScreen GST-Six1/His-Eya2 binding, biochemical; active compounds read low; in the data active = activity change below about -65%; inconclusive = mostly about -30% to -63%
#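 AlphaScreen with GST-Six1 and His-Eya2 (5X mix: 250 nM and 500 nM), glutathione donor and nickel acceptor beads; buffer 50 mM Tris pH 8.0, 300 mM NaCl, 1 mM TCEP; 1 h at 37 C in the dark.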
# IL1B secr inh – inhibitors of inflammasome signaling (IL-1 beta secretion); THP-1 LPS/ATP IL-1B secretion, AlphaLISA, 16 h; active compounds read low; activity change, % at 57.5 µM; hit rate 4.7% among 360,000; AID 743279; in the data active = activity change below about -50%; inconclusive = mostly about -30% to -49%
#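 Secreted IL-1B measured by AlphaLISA bead assay after 16 h compound exposure of THP-1 cells; compounds (final up to 57.5 uM) added 1 h before LPS (250 ng/mL) and ATP (1.25 mM) stimulation; lower signal means less secretion.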
# DT40 TDP1 no CPT – qHTS for Inhibitors of human tyrosyl-DNA phosphodiesterase 1 (TDP1): qHTS in cells in absence of CPT; DT40 Tdp1-/- hTDP1 cells, no CPT, ATP luminescence, 48 h; Potency, µM (series often up to 46.2 µM), for the others: top-dose activity change, negative = growth inhibition, hits mostly inhibitors; hit rate 15% among 420,000; AID 686978, 2013; note: potency is the fitted concentration of half-maximal effect; nearly all actives have a fitted effect of over 55% in size
#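 Readout: luminescence from CellTiter-Glo after 30 min in the dark at RT. Cells: DT40 Tdp1-/- with stable hTDP1, 400/well. Exposure: compounds alone, ≥48 hr, 37 °C.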
# TDP1 block – TDP1 (human) enzyme inhibition. Potency, µM (doses to about 130 µM), for inactives: at the highest dose activity change, negative = inhibition, usual class: inhibitors. hit rate 0.28% among 350,000. AID 485290. recombinant TDP1, AlphaScreen DNA substrate cleavage; note: potency is the fitted concentration of half-maximal effect; nearly all actives have a fitted effect of over 40% in size
# Target sequence (Q9NUW8 whole entry, looked up): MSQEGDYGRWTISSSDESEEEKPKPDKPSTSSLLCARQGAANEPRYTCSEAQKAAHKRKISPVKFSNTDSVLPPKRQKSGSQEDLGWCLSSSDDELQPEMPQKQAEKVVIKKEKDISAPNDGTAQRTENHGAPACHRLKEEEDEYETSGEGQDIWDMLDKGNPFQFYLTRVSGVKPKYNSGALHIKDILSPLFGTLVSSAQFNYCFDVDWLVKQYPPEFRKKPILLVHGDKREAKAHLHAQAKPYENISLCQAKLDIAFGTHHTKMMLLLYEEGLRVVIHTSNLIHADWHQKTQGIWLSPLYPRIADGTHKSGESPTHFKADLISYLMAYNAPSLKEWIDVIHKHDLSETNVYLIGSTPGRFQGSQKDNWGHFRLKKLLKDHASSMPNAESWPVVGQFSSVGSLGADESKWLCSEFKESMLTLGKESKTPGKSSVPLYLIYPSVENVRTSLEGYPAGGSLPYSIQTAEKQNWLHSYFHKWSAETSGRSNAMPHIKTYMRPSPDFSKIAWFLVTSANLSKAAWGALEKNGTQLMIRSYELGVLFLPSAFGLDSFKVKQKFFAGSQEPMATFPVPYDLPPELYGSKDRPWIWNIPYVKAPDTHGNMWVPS
#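 Here, a 5' biotin and 3' phosphotyrosine-FITC DNA oligonucleotide reports Tdp1 activity: intact substrate bridges AlphaScreen beads, while cleavage leaves a 3' phosphate and drops signal. All incubations at room temperature.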
# * hit, by the source's call; i = inactive; ? = inconclusive; . = not tested or not shown; ! = repeats disagree; [ ] = dose if it differs, or a comment. An excerpt weighted towards active compounds, which were near 18% of everything screened. Unless noted, calls come from the whole dose curve; as a rule, active = well fitted curve in the direction sought with a large enough effect; inconclusive = small, poorly fitted or top-dose-only effect, or another doubt; inactive = no such curve, though single readings can be large; an effect the other way counts as inactive or inconclusive. % is set by controls: 0 for no effect and ±100 for the full control effect.
SMILES,DT40 TDP1 CPT,CtBP-E1A blk,Six1-Eya2 inh,IL1B secr inh,DT40 TDP1 no CPT,TDP1 block
CCOC(=O)N1CCN(C(=O)C[C@@H]2C[C@@]3(C(=O)OCC)CCCC=C3N(Cc3ccc(Cl)cc3Cl)C2=O)CC1,20.6µM*,0.9,-3.7,-27.6,23.1µM*,.
CCn1nc(NS(=O)(=O)c2cccc3nonc23)c2cc3ccc(C)cc3nc21,0.4%,?,?,29.0,1.0%,8.8%
COc1cc(C)ccc1OCCCCNCc1ccccc1,-25.6%,.,3.2,-6.1,?,.
Cc1cc(C)n(CC(=O)N2CCc3ccccc32)c(=O)c1C#N,-18.7%,-12.6,51.3,-9.8,-5.7%,.
COCCCNC(=O)C[C@H]1C[C@H](C(=O)N(C(C)C)C(C)C)[C@@]2(C)c3[nH]c4ccc(Cl)cc4c3CCN2C1=O,11.6µM*,1.6,-1.9,5.2,8.2µM*,-0.3%[56.1 µM]
COc1ccc(C2CC(c3ccc(C)o3)=NN2C(C)=O)cc1 (configuration not stated),7.5%,-3.8,3.0,-0.6,-16.2%,3.1%
NC(=O)CSc1nnc(NC(=O)C2CC(=O)N(c3ccc(F)cc3)C2)s1 (configuration not stated),-1.7%,-5.8,-0.9,0.0,20.6µM*,4.4%
CC(C)c1ccc(CNc2ccc3c(c2)ncn3C)cc1,23.1µM*,-2.0,-12.6,0.0,?,.
CCN1CCN(Cc2nc3c(c(=O)n(C)c(=O)n3C)n2Cc2ccccc2Cl)CC1,.,.,.,.,.,4.9%
C/C(=C\C(=O)c1ccc(Cl)s1)N(C)C,0.3%,3.6,-0.4,-4.1,8.0%,0.0%
Cc1ccc(F)cc1C(=O)N1CCCCC1c1cc(C(=O)Nc2ccc(F)c(Cl)c2)no1 (configuration not stated),20.6µM*,-27.7,-4.5,-18.7,14.6µM*,.
Cc1cc(C)c2cc(C#N)c(N3CCCN(S(=O)(=O)c4ccccc4)CC3)nc2c1,-6.9%,14.1,4.0,29.3,?,.
O=C(CSc1nc(=O)n(Cc2cccnc2)c2c1CCC2)Nc1cccc(Cl)c1,-26.2%,.,.,.,?,2.6%
Cc1nn2c(NCCCN(C)C)c3c(nc2c1-c1ccccc1)CCCC3,?,-4.4,-3.2,-21.6,?,6.8%
COCc1ccc(C(=O)NCC2(N3CCCCC3)CCCCC2)cc1,?,6.2,6.4,5.5,23.1µM*,.
OC[C@H]1O[C@@H](c2nc3ccc(-c4nc(-c5cccs5)no4)cc3[nH]2)C[C@@H]1O,?,?,?,-15.2,?,.
CN(C)CCCN(C(=O)COc1ccc(Cl)cc1)c1nc2cc3c(cc2s1)OCCO3,-28.3%,-3.1,-6.8,-93.6*,?,.
COc1ccc(NC(=O)CN(C)CC(=O)c2c(C)[nH]c3ccccc23)cc1,?,13.7,-3.7,4.3,?,0.5%
N#Cc1ccc(OCC(O)CN2CCN(c3ncc(C(F)(F)F)cc3Cl)CC2)cc1 (configuration not stated),?,-2.1,2.0,-65.1*,14.6µM*,-7.6%
CCOc1ccc2c(c1)OC(c1ccc(OC)cc1)(C(F)(F)F)NC2=O (configuration not stated),3.26µM*,0.2,-5.1,-28.7,3.26µM*,2.8%
COc1ccc(NS(=O)(=O)c2ccc3c(c2)N(C(C)=O)CCO3)cc1,-18.5%,.,-1.7,10.5,?,3.1%
O=C(NCC(c1cccs1)N1CCOCC1)c1ccc(Cl)cc1 (configuration not stated),?,5.7,3.8,13.5,?,-13.2%
O=C(COC(=O)c1ccc([N+](=O)[O-])o1)Nc1cccc2ccccc12,3.7%,-1.1,-2.9,-8.6,4.9%,6.9%
CCCCCCN1CCN(C2CN(C3CCCCC3)S(=O)(=O)C2)CC1 (configuration not stated),16.4µM*,2.7,6.8,-12.7,?,.
CN(CC(=O)C(C(N)=O)c1ccccc1)c1ccccc1 (configuration not stated),-16.1%,7.2,34.3,26.5,-21.8%,.
SMILES,DT40 TDP1 CPT,CtBP-E1A blk,Six1-Eya2 inh,IL1B secr inh,DT40 TDP1 no CPT,TDP1 block
Cc1cc(Br)c2c(c1)C1(OCCO1)C(=O)N2,5.9%,.,-1.0,6.0,1.3%,.
COc1cc(C(C)=O)ccc1OCC(O)CN1CCN(c2cc(C)cc(C)c2)CC1 (configuration not stated),?,-13.0,-13.3,-15.1,16.4µM*,.
Cc1cc(C(=O)Nc2ccc(Cl)cc2)c(C)n1Cc1cccs1,?,?,-24.5,.,8.2µM*,5.1%
O=C(Nc1ccccc1NC(=O)NC1CCCCC1)NC1CCCCC1,?,3.4,1.5,-68.9*,?,7.8%
COc1ccc(Cl)cc1S(=O)(=O)N1CCN(CC(=O)Nc2ccccc2C(F)(F)F)CC1,?,.,.,.,?,2.3%
Cc1c(-c2ccc(F)cc2)nc(N)c(C#N)c1-c1cccs1,-15.0%,8.6,5.8,21.2,-8.6%,0.0%
COCCC(=O)N1CCC(Oc2ccc(C(=O)NCCCC3CCCC3)cc2)CC1,20.6µM*,0.0,22.8,8.7,20.6µM*,4.8%
CCN1CCN(c2c(S(=O)(=O)c3ccc(C)c(C)c3)cnc3cc(OC)c(OC)cc23)CC1,14.6µM*,.,.,.,?,-1.0%
CC1Cc2ccccc2N1S(=O)(=O)c1cccc(C(=O)N2Cc3ccccc3CC2C(N)=O)c1 (configuration not stated),16.4µM*,1.3,5.4,18.1,8.2µM*,2.4%
CCC(C(=O)OCC(=O)N1CCN(c2ccc(OC)cc2)CC1)c1ccccc1 (configuration not stated),?,.,-28.1,4.8,?,4.0%
Cc1ccc(NC(=O)C(=O)NCC(c2cccnc2)N2CCc3ccccc32)cc1Cl (configuration not stated),18.4µM*,.,.,.,13µM*,2.6%
CCCCOc1ccc(OC(=O)Nc2cc(Cl)ccc2OC)cc1,18.4µM*,.,4.3,0.0,14.6µM*,.
COc1c(C)cc(Br)cc1C(=O)Nc1cccc(-c2nc3ncccc3o2)c1,20.6µM*,?,?,-21.3,20.6µM*,-13.5%
